Experiments:
Experiment in all cases: growth AUC relative to DMSO control (median of replicates) (fraction); higher = more growth (less inhibition), active = hit call of the paper
Conditions in all cases: 20 µM; 24 h;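 active = AUC reduced over 20% with Padj below 0.05 in at least 2 of 3 replicates; inactive = otherwise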
[1] = system: Akkermansia muciniphila
How it was run: (§1)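 Area under the growth curve was normalised to the plate median of solvent-only wells, except on the industrial chemical plate, where row and column medians were used. Curves came from gut bacterial monocultures grown anaerobically at 37 °C in mGAM with 20 µM compound (1% DMSO), starting at OD600 0.05 and read at OD600 every hour for 24 h. The minimum OD of each curve was set to 0, and values are medians of three biological replicates grown on separate days.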

[2] = system: Bacteroides caccae
How it was run: as §1

[3] = system: Bacteroides clarus
How it was run: as §1

[4] = system: Bacteroides dorei
How it was run: as §1

[5] = system: Bacteroides stercoris
How it was run: as §1

[6] = system: Bacteroides thetaiotaomicron
How it was run: as §1

[7] = system: Bacteroides uniformis
How it was run: as §1

[8] = system: Bifidobacterium longum subsp. longum
How it was run: as §1

[9] = system: Clostridium difficile
How it was run: as §1

[10] = system: Collinsella aerofaciens
How it was run: as §1

Measured: growth AUC

CCOP(=S)(OCC)SCSC(C)(C)C
inactive: [1] 1.04 | [2] 0.964 | [3] 1.01 | [4] 0.963 | [5] 0.988 | [6] 0.998 | [7] 1.02 | [8] 1.13 | [9] 0.888 | [10] 0.96

NC(=S)c1c(Cl)cccc1Cl
inactive: [1] 0.917 | [2] 0.943 | [3] 0.97 | [4] 0.935 | [5] 1.01 | [6] 1.03 | [7] 0.972 | [8] 1.05 | [9] 1.02 | [10] 0.962

C/C(=N/Nc1nc(C)cc(C)n1)c1ccccc1C
inactive: [1] 1.24 | [2] 1.01 | [3] 1.06 | [4] 1 | [5] 1.1 | [6] 0.963 | [7] 1.03 | [8] 1.01 | [9] 0.99 | [10] 0.979

CC1(C)[C@H](C(=O)O[C@H](C#N)c2cccc(Oc3ccccc3)c2)[C@@H]1/C=C\C(=O)OC(C(F)(F)F)C(F)(F)F
inactive: [1] 0.955 | [2] 1.01 | [3] 0.976 | [4] 1.02 | [5] 0.92 | [6] 1.03 | [7] 1.01 | [8] 0.931 | [9] 1.03 | [10] 1.07

ClC1C(Cl)C(Cl)C(Cl)C(Cl)C1Cl (mixture of isomers)
inactive: [1] 0.921 | [2] 0.981 | [3] 0.932 | [4] 1.01 | [5] 0.826 | [6] 0.986 | [7] 0.916 | [8] 0.921 | [9] 0.982 | [10] 1

CC(Cc1ccc(C(C)(C)C)cc1)CN1CCCCC1 (stereo not given)
inactive: [1] 0.735 | [2] 0.963 | [3] 0.951 | [4] 1.01 | [5] 1.15 | [6] 0.974 | [7] 1.02 | [8] 0.99 | [9] 0.971 | [10] 0.959

CCc1cccc(C)c1N(C(=O)CCl)[C@@H](C)COC
inactive: [1] 1.13 | [2] 0.95 | [3] 0.99 | [4] 0.98 | [5] 1.2 | [6] 0.975 | [7] 1 | [8] 1.03 | [9] 0.961 | [10] 0.963

CC(C)Nc1nc(Cl)nc(NC(C)C)n1
inactive: [1] 0.954 | [2] 0.825 | [3] 0.989 | [4] 0.965 | [5] 1.14 | [6] 0.96 | [7] 1.02 | [8] 1.07 | [9] 0.986 | [10] 0.961

O=C(Nc1ccccc1)Nc1ccnc(Cl)c1
inactive: [1] 0.926 | [2] 0.9 | [3] 0.949 | [4] 0.977 | [5] 0.926 | [6] 0.94 | [7] 0.886 | [8] 0.959 | [9] 0.941 | [10] 1.01

CCOP(=S)(Oc1cnc(C(C)(C)C)nc1)OC(C)C (stereo not given)
inactive: [1] 0.912 | [2] 0.973 | [3] 0.94 | [4] 1.02 | [5] 0.977 | [6] 1.01 | [7] 0.974 | [8] 0.97 | [9] 1 | [10] 1.03

COP(=S)(OC)Oc1nc(Cl)c(Cl)cc1Cl
inactive: [1] 1.06 | [2] 1.01 | [3] 1 | [4] 0.998 | [5] 0.947 | [6] 0.96 | [7] 0.935 | [8] 1.01 | [9] 0.975 | [10] 0.991

COC(=O)c1cc(Oc2ccc(Cl)cc2Cl)ccc1[N+](=O)[O-]
active: [3] 0.793 | [5] 0.436
inactive: [1] 1.02 | [2] 0.953 | [4] 0.973 | [6] 0.968 | [7] 0.814 | [8] 1.02 | [9] 0.905 | [10] 0.901

CCCSP(=S)(OCC)Oc1ccc(SC)cc1 (stereo not given)
inactive: [1] 0.897 | [2] 0.998 | [3] 0.958 | [4] 1 | [5] 1.06 | [6] 0.979 | [7] 0.998 | [8] 0.971 | [9] 1.01 | [10] 1.04

CN(C)NC(=O)CCC(=O)O
inactive: [1] 0.948 | [2] 1 | [3] 1.01 | [4] 1.04 | [5] 1.01 | [6] 0.998 | [7] 0.992 | [8] 1.01 | [9] 0.991 | [10] 1

Oc1ccc(Cl)c(Cl)c1Cl
inactive: [1] 0.923 | [2] 0.922 | [3] 0.975 | [4] 1.02 | [5] 1.15 | [6] 1 | [7] 0.96 | [8] 0.969 | [9] 0.998 | [10] 0.993

O=C(Nc1ccccc1-c1ccc(Cl)cc1)c1cccnc1Cl
inactive: [1] 0.987 | [2] 0.998 | [3] 0.986 | [4] 0.998 | [5] 1.01 | [6] 0.958 | [7] 0.966 | [8] 1.03 | [9] 0.998 | [10] 0.999

CN(C)C(CSS(=O)(=O)[O-])CSS(=O)(=O)[O-].[Na+].[Na+]
inactive: [1] 0.921 | [2] 0.916 | [3] 1 | [4] 1.09 | [5] 1.04 | [6] 0.983 | [7] 1.14 | [8] 1.25 | [9] 0.955 | [10] 0.969

CNC(=O)O/N=C/C(C)(C)S(C)(=O)=O
inactive: [1] 0.927 | [2] 0.994 | [3] 0.962 | [4] 1.02 | [5] 0.973 | [6] 1 | [7] 1.01 | [8] 1.05 | [9] 0.966 | [10] 1.01

CC(C)N(C(=O)CCl)c1ccccc1
inactive: [2] 1.02 | [3] 0.969 | [4] 1.01 | [5] 0.978 | [6] 0.933 | [7] 0.96 | [8] 0.946 | [9] 0.965 | [10] 1.05
active: [1] 0.256

COCc1c(F)c(F)c(COC(=O)C2C(C=C(C)C)C2(C)C)c(F)c1F (stereo not given)
inactive: [1] 0.976 | [2] 0.953 | [3] 0.943 | [4] 0.991 | [5] 1.17 | [6] 0.98 | [7] 0.972 | [8] 1.01 | [9] 1.02 | [10] 1.03

Nc1cc(Cl)ccc1Cl
inactive: [1] 1.03 | [2] 0.993 | [3] 1.05 | [4] 1.04 | [5] 1.25 | [6] 1.03 | [7] 1.03 | [8] 0.992 | [9] 1 | [10] 1.01

CCS(=O)Cc1ccccc1OC(=O)NC (stereo not given)
inactive: [1] 1.22 | [2] 0.98 | [3] 0.986 | [4] 0.943 | [5] 0.992 | [6] 1 | [7] 0.945 | [8] 0.966 | [9] 0.979 | [10] 0.977

Cc1cccc2sc3nncn3c12
inactive: [1] 0.892 | [2] 0.989 | [3] 0.965 | [4] 1.04 | [5] 1.03 | [6] 0.993 | [7] 1.01 | [8] 0.964 | [9] 0.973 | [10] 1.07

CCOP(=S)(OCC)SCn1nnc2ccccc2c1=O
inactive: [1] 0.989 | [2] 0.969 | [3] 0.993 | [4] 1.01 | [5] 1.1 | [6] 0.908 | [7] 0.913 | [8] 1.04 | [9] 1.02 | [10] 1.03

CNC(=O)ON=C(C)C(C)SC (stereo not given)
inactive: [1] 1.1 | [3] 1.03 | [4] 0.983 | [5] 1.3 | [6] 0.916 | [7] 0.838 | [8] 1.03 | [9] 0.927 | [10] 0.979
active: [2] 0.726

CC(C)OC(=O)Nc1cccc(Cl)c1
inactive: [1] 1.06 | [2] 0.915 | [3] 0.985 | [4] 0.948 | [5] 1.04 | [6] 1.02 | [7] 0.984 | [8] 0.981 | [9] 1.01 | [10] 0.963

O=CNC(N1CCN(C(NC=O)C(Cl)(Cl)Cl)CC1)C(Cl)(Cl)Cl (stereo not given)
inactive: [1] 1.13 | [2] 0.947 | [3] 0.923 | [4] 0.849 | [5] 0.879 | [6] 0.919 | [7] 0.985 | [8] 1.08 | [9] 0.957 | [10] 0.938

C#CCN1C(=O)COc2cc(F)c(N3C(=O)C4=C(CCCC4)C3=O)cc21
inactive: [1] 1.23 | [2] 1.01 | [3] 0.994 | [4] 0.931 | [5] 1 | [6] 1 | [7] 0.959 | [8] 1.02 | [9] 0.929 | [10] 0.944

Oc1cc(Cl)c(Cl)cc1Cl
inactive: [1] 0.97 | [2] 0.934 | [3] 0.945 | [4] 0.936 | [5] 0.913 | [6] 0.986 | [7] 0.992 | [8] 1.02 | [9] 0.929 | [10] 0.922

— the supplement of paper PMC12669032
